What all share (test): NCI-60 one-dose screen, 48 h (100 = growth as untreated, 0 = no growth, -100 = all killed)
For experiment [1], the system named is HCT-15 colon. Particulars: 10 µM unless noted.
Experiment [2] relates to HT29 colon. The following applies: 10 µM unless noted.
For experiment [3], the system named is SNB-75 CNS. Particulars: 10 µM unless noted.
Experiment [4] concerns SNB-19 CNS. Particulars: 10 µM unless noted.
Experiment [5] has as its system PC-3 prostate. Particulars: 10 µM unless noted.
Experiment [6] deals with SK-MEL-5 melanoma. The following applies: 10 µM unless noted.
In experiment [7] the test system is UACC-62 melanoma. Particulars: 10 µM unless noted.
For experiment [8], the system named is LOX IMVI melanoma. The following applies: 10 µM.
Experiment [9] relates to SK-MEL-28 melanoma. Particulars: 10 µM unless noted.
Experiment [10] deals with SK-MEL-2 melanoma. Particulars: 10 µM unless noted.
Experiment [11] deals with SN12C renal. The following applies: 10 µM unless noted.
Experiment [12] has as its system UO-31 renal. The following applies: 10 µM unless noted.
The test system of experiment [13] is TK-10 renal. Particulars: 10 µM unless noted.
The subject of experiment [14] is ACHN renal. The following applies: 10 µM unless noted.
The subject of experiment [15] is CAKI-1 renal. The following applies: 10 µM unless noted.
In experiment [16] the test system is A498 renal. Particulars: 10 µM unless noted.
Experiment [17] deals with CCRF-CEM leukemia. Particulars: 10 µM unless noted.
Experiment [18] has as its system MOLT-4 leukemia. The following applies: 10 µM unless noted.
Experiment [19] deals with U251 CNS. The following applies: 10 µM unless noted.
The subject of experiment [20] is EKVX NSCLC. The following applies: 10 µM unless noted.

Among the data in PubChem BioAssay (NCI) are growth values, retold here.

The panel holds about 83,000 compounds, 20% with a hit somewhere; the sample as a whole holds those more often.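 Interpretation: 100, growth as untreated; towards 0, rising growth inhibition; 0, no net growth; 0 to -100, cell death. Compounds scoring below 10 were considered active.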 Values without a mark were called inactive. The source made the active and inactive calls.

Consider `O=S(=O)(c1ccc(NC(=S)NCc2cccnc2)cc1)N1CCCCC1`, for which the growth in experiment [1] was 57.2%; in [2], 55.2%; in [3], 78.4%; in experiment [4], 60.6%; in [5], 25.3%; in experiment [6], 74.2%. In addition, the growth in experiment [7] is 93.7%; in experiment [8], 56.5%; in experiment [9] it was 92.6%; in [10], 41.6%; in experiment [11] it was 36.1%; in experiment [12], 70.7%. In addition, the growth is 112% in experiment [13]; 86.9% in experiment [14]; 29.1% in experiment [15]; 97.3% in [16]; 29% in [17]; 47.3% in experiment [18].

For the molecule `Cc1ccc([N+](=O)[O-])c(C)n1`, the growth in experiment [1] was 97.9%; in experiment [2] it was 108%; in [3], 77.8%; in [4] it was 105%; in [19] it was 102%; in [6], 114%. Besides, the growth in [7] was 107%; in [8] it was 103%; in [9], 99.6%; in experiment [10], 120%; in [20], 97.2%; in [11] it was 106%. The growth in experiment [12] was 74.1%; in experiment [13] it was 117%; in experiment [14] it was 91.5%; in experiment [16], 79.8%; in [17] it was 96.4%; in [18], 115%.

`O=Cc1ccc(Cl)c(Cl)c1`: the growth in experiment [1] was 110%; in experiment [2], 106%; in experiment [3], 88.4%; in [4], 111%; in [19], 104%; in experiment [6], 110%. The growth in [7] is 102%; in [8], 95%; in experiment [9] it was 107%; in experiment [20], 109%; in experiment [11], 110%; in [12], 80.1%. Further, the growth in experiment [13] was 98%; in experiment [15] it was 111%; in experiment [17] it was 97.8%; in experiment [18] it was 106%.

With `CC(=O)c1cccs1`, the growth in experiment [1] was 99.5%; in experiment [2] it was 99.8%; in [3], 96%; in experiment [4], 102%; in experiment [19] it was 101%; in [6], 110%. Moreover, the growth in experiment [7] was 94.2%; in [8] it was 93.1%; in experiment [9], 98.1%; in experiment [10] it was 112%; in [11] it was 96.8%; in experiment [12], 106%. Moreover, the growth in [13] is 103%; in [15], 102%; in experiment [17], 113%; in [18] it was 95.4%.

Consider `CCCCn1cnc2c(=O)[nH]cnc21`, for which the growth in [1] is 105%; in [2], 104%; in experiment [3], 89.6%; in experiment [4], 96.9%; in [19], 109%; in experiment [6], 119%. The growth in experiment [7] was 95.7%; in [8] it was 109%; in [9] it was 107%; in [10], 107%; in [20], 97.9%; in [12], 94.7%. The growth in [13] is 109%; in experiment [14], 89.7%; in experiment [15], 98.4%; in experiment [17], 96.7%; in experiment [18] it was 96.2%.

On to `COc1cc2c(c(OC)c1OC)-c1ccc(SC)c(=O)cc1[C@@H](NC1OC(CO)C(O)C(O)C1O)CC2` (stereo not given in full), for which the growth is 14.8% in [1]; 0.658% (active) in experiment [2]; 24.9% in [3]; 71.5% in experiment [4]; 15.7% in experiment [5]; -18.3% (active) in [6]. For the same molecule, the growth in experiment [7] is 43.3%; in experiment [8], 22.3%; in experiment [9], 61.1%; in experiment [10] it was 4.69% (active); in experiment [11], 33.6%; in [12], 34.4%. Further, the growth is 42.1% in [13]; 18.7% in [15]; -14.3% (active) in experiment [16]; 4.92% (active) in experiment [17]; 1.36% (active) in [18].

For the molecule `Cc1cc(=O)n(Nc2ccccc2)c(O)c1C#N`, the growth is 105% in [2]; 97.4% in experiment [3]; 103% in experiment [4]; 103% in experiment [19]; 99.4% in [5]; 104% in [6]. Moreover, the growth is 103% in experiment [7]; 96.6% in [8]; 111% in [9]; 96.4% in [10]; 99.4% in experiment [11]; 62% in experiment [12]. In addition, the growth in [13] is 104%; in experiment [15] it was 92.5%; in [16] it was 115%; in experiment [17] it was 99.8%; in experiment [18], 103%.

In the case of `Oc1cccc(CNC2CCCCC2)c1`, the growth is 100% in experiment [2]; 90.4% in [3]; 95% in experiment [4]; 106% in experiment [19]; 99.8% in experiment [5]; 103% in experiment [6]. Moreover, the growth in experiment [7] was 96.5%; in experiment [8], 113%; in experiment [9], 110%; in experiment [10] it was 115%; in [20] it was 115%; in experiment [11], 106%. The growth in [12] was 86.6%; in experiment [13], 105%; in experiment [14], 107%; in experiment [15], 106%; in [16] it was 136%; in [17], 107%. Further, the growth in [18] was 106%.

Take `O=S1(=O)c2ccccc2Oc2ccccc21`: the growth in [2] is 99.6%; in experiment [3], 80.5%; in experiment [4], 104%; in experiment [19] it was 94%; in experiment [5] it was 92.7%; in experiment [6], 108%. Besides, the growth in experiment [7] was 102%; in [8], 102%; in experiment [10], 100%; in [11], 96.8%; in experiment [12], 93.9%; in experiment [13], 101%. In addition, the growth in experiment [14] is 99.7%; in experiment [15], 92.9%; in [16], 99.7%; in experiment [17], 127%; in experiment [18], 111%.
